Source: PubChem BioAssay AID1159580 (chemical genetic matrix, 2015)
Among all 5,500 compounds or so, about 2,000 (36%) were called active. Roughly 18% stayed inconclusive and do not appear here. Rule as the data show it: active = normalized growth mostly below about 0.91 (no sharp cut-off); inconclusive = no clear call, values can overlap the other calls; inactive = mostly above about 0.92. The list shows a part of the results.

Test: chemical genetic growth profiling, strain panel (AID 1159580);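 also: tested at 20 µM; growth read once vehicle control cultures reached saturation at 30 °C; 1 = growth at the plate median or of vehicle wells; lower values mean less growth of the strain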
Details: S. cerevisiae deletion strains, growth OD

Measured: normalized growth

NCCCCNS(=O)(=O)c1cccc2c(Cl)cccc12
inactive: locus YAL013W, strain DEP1, active compounds read low 1.01 | locus YAL040C, strain CLN3, active compounds read low 1.02 | locus YDR363W, strain ESC2, active compounds read low 1.01 | locus YER002W, strain NOP16, active compounds read low 1.01 | locus YGR078C, strain PAC10, active compounds read low 1.01 | locus YGR229C, strain SMI1, active compounds read low 1.04 | locus YJR075W, strain HOC1, active compounds read low 0.989 | locus YMR263W, strain SAP30, active compounds read low 1.01 | locus YNL153C, strain GIM3, active compounds read low 0.993 | locus YNL175C, strain NOP13, active compounds read low 1 | locus YNL197C, strain WHI3, active compounds read low 1 | locus YNL224C, strain SQS1, active compounds read low 0.995 | locus YOR083W, strain WHI5 (second series), active compounds read low 1.02 | locus YPL055C, strain LGE1, active compounds read low 1.01

N=c1ccc2nc3c(Cl)c4c(c(Cl)c3oc-2c1S(=O)(=O)O)Nc1ccc(N)c(S(=O)(=O)O)c1O4
inactive: locus YAR019C, strain CDC15, active compounds read low 1.01 | locus YBL105C, strain PKC1, active compounds read low 1.01 | locus YBR135W, strain CKS1, active compounds read low 1.01 | locus YBR136W, strain MEC1, active compounds read low 1.01 | locus YBR160W, strain CDC28, active compounds read low 1.01 | locus YDL017W, strain CDC7, active compounds read low 1.02 | locus YDL028C, strain MPS1, active compounds read low 1.01 | locus YDL101C, strain DUN1, active compounds read low 1.01 | locus YDL108W, strain KIN28, active compounds read low 1.01 | locus YDL132W, strain cdc53, active compounds read low 1 | locus YDL214C, strain PRR2, active compounds read low 1.02 | locus YDR052C, strain DBF4, active compounds read low 1.01 | locus YDR054C, strain cdc34, active compounds read low 1 | locus YDR226W, strain ADK1, active compounds read low 0.993 | locus YDR477W, strain SNF1, active compounds read low 1.01 | locus YER123W, strain YCK3, active compounds read low 1.01 | locus YER133W, strain GLC7, active compounds read low 0.992 | locus YFL009W, strain cdc4, active compounds read low 0.997 | locus YFL029C, strain CAK1, active compounds read low 1 | locus YFR003C, strain YPI1, active compounds read low 1.01 | locus YFR019W, strain FAB1, active compounds read low 0.993 | locus YFR028C, strain CDC14, active compounds read low 1.01 | locus YGR040W, strain KSS1, active compounds read low 1.02 | locus YGR052W, strain FMP48, active compounds read low 1.09 | locus YGR092W, strain DBF2, active compounds read low 1.03 | locus YHR030C, strain SLT2, active compounds read low 0.962 | locus YHR079C, strain IRE1, active compounds read low 0.995 | locus YHR082C, strain KSP1, active compounds read low 1.16 | locus YHR205W, strain SCH9, active compounds read low 1 | locus YIL147C, strain SLN1, active compounds read low 1.01 | locus YJL095W, strain BCK1, active compounds read low 1.06 | locus YJL128C, strain PBS2, active compounds read low 1 | locus YJL157C, strain FAR1, active compounds read low 0.994 | locus YJR016C, strain ILV3, active compounds read low 1.02 | locus YJR066W, strain TOR1 (second series), active compounds read low 0.981 | locus YJR066W, strain TOR1, active compounds read low 1.14 | locus YKL048C, strain ELM1, active compounds read low 1.01 | locus YKL067W, strain YNK1, active compounds read low 1.01 | locus YKL101W, strain HSL1, active compounds read low 1.02 | locus YKL193C, strain SDS22, active compounds read low 1.01 | locus YKL203C, strain TOR2, active compounds read low 1.06 | locus YLR113W, strain HOG1, active compounds read low 1.06 | locus YLR133W, strain CKI1, active compounds read low 1.01 | locus YLR403W, strain SFP1, active compounds read low 0.975 | locus YML070W, strain DAK1, active compounds read low 1.02 | locus YMR001C, strain CDC5, active compounds read low 1.01 | locus YMR205C, strain PFK2 (second series), active compounds read low 1.02 | locus YMR277W, strain FCP1, active compounds read low 1.01 | locus YNL006W, strain LST8, active compounds read low 1 | locus YNL020C, strain ARK1, active compounds read low 1.02 | locus YNL161W, strain CBK1, active compounds read low 0.998 | locus YNL183C, strain NPR1, active compounds read low 1.11 | locus YNL207W, strain RIO2, active compounds read low 1.02 | locus YNL222W, strain SSU72, active compounds read low 1.01 | locus YNL307C, strain MCK1 (second series), active compounds read low 1.01 | locus YOL078W, strain AVO1, active compounds read low 1.01 | locus YOL136C, strain PFK27, active compounds read low 1 | locus YOR061W, strain CKA2, active compounds read low 1.02 | locus YOR119C, strain RIO1, active compounds read low 1.08 | locus YOR231W, strain MKK1, active compounds read low 1.04 | locus YOR329C, strain SCD5, active compounds read low 1.01 | locus YPL031C, strain PHO85, active compounds read low 1.01 | locus YPL153C, strain RAD53, active compounds read low 1.01 | locus YPL204W, strain HRR25, active compounds read low 1 | locus YPL209C, strain IPL1, active compounds read low 1.01 | locus YPL256C, strain CLN2, active compounds read low 0.998 | locus YPR025C, strain CCL1, active compounds read low 1.01 | locus YPR106W, strain ISR1, active compounds read low 1.02 | locus YPR111W, strain DBF20, active compounds read low 1 | strain NNK1, active compounds read low 1.03 | strain TSCII, active compounds read low 1
